Source: PubChem
ALOX12 inh: ALOX12 (human) lipoxygenase inhibition | P18054 | 580,000 tested, 1.1% active | AID 1671190 | Potency, µM (titrated, usually from 108 µM), most hits filed as inhibitors | purified 12hLO, xylenol orange hydroperoxide absorbance
Target sequence (P18054 whole entry, looked up): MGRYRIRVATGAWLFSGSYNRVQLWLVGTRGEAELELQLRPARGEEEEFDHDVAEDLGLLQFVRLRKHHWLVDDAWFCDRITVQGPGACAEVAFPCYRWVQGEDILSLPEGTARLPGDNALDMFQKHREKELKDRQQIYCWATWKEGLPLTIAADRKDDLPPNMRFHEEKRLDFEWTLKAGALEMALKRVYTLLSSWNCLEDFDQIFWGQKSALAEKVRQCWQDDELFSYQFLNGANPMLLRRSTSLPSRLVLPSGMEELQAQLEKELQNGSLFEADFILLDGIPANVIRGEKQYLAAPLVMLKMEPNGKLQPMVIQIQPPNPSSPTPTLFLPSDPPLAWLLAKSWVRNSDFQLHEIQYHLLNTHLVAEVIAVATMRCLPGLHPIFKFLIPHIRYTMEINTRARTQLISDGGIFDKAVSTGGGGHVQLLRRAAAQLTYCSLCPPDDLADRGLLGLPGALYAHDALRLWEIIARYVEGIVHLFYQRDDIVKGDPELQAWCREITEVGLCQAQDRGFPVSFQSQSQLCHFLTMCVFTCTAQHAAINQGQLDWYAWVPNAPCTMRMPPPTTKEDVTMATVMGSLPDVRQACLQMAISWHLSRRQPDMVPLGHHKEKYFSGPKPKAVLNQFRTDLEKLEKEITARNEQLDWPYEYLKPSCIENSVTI
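Purified human 12hLO at 150 nM in 25 mM Hepes, 0.01% Triton X-100, pH 7.0, preincubated 15 min at room temperature with compound. Reaction started with 40 uM arachidonic acid, 30 min at room temperature. Hydroperoxide measured by Fe-xylenol orange, 573/405 nm absorbance ratio.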
HT1080-NT tox: kills 2HG-producing HT-1080-NT fibrosarcoma cells; HT-1080-NT fibrosarcoma viability, CellTiter-Glo ATP luminescence, 48 h; Potency, µM (top dose mostly 46.1 µM), actives largely listed as cytotoxic; 360,000 tested, 1.6% active;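 further: NT is the 2HG producing partner of a matched IDH1 knockdown line; nearly all actives have a fitted effect of over 55% in size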
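Fibrosarcoma NT cells, 750 per well in 5% FBS RPMI, were exposed to compound for 48 hours. Viability: CellTiter-Glo luminescence.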
TDP1 cell CPT: DT40-hTDP1 cell growth loss with CPT | AID 686979 | Potency, µM (titrated, usually from 46.2 µM), actives largely listed as inhibitors | chicken DT40 Tdp1-/-;hTDP1 cells + 20 nM CPT, ATP luminescence, 48 h | 420,000 tested, 12% active; further: nearly all actives have a fitted effect of over 55% in size
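Chicken DT40 Tdp1-/- cells stably complemented with human TDP1 were seeded at 400 cells/well in medium containing 20 nM camptothecin, exposed to pin-transferred compounds, and grown at 37 °C for at least 48 hr. Viability was read as ATP luminescence.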
IL-1B inflam inh: inhibitors of inflammasome signaling (IL-1 beta secretion); 360,000 tested, 4.7% active; THP-1 LPS/ATP IL-1B secretion, AlphaLISA, 16 h; hits give low values; activity change, % at 57.5 µM; in the data active means activity change below about -50%; inconclusive means mostly about -30% to -49%
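Secreted IL-1B measured by AlphaLISA bead assay after 16 h compound exposure of THP-1 cells; compounds (final up to 57.5 uM) added 1 h before LPS (250 ng/mL) and ATP (1.25 mM) stimulation; lower signal means less secretion.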
TDP1 cell noCPT: qHTS for Inhibitors of human tyrosyl-DNA phosphodiesterase 1 (TDP1): qHTS in cells in absence of CPT | DT40 Tdp1-/- hTDP1 cells, no CPT, ATP luminescence, 48 h | Potency, µM (doses to about 46.2 µM), usual class: inhibitors | 420,000 tested, 15% active | AID 686978, 2013; further: nearly all actives have a fitted effect of over 55% in size
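Camptothecin absent (DMSO only). Human TDP1-complemented DT40 knockout cells, 400 cells/well, 37 °C for minimum 48 hr; ATP measured via CellTiter-Glo, 30 min dark incubation, luminescence.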
HT1080 IDH1KD tx: kills HT-1080 cells with IDH1 knockdown. HT-1080 IDH1 knockdown viability, ATP luminescence, 48 h. Potency, µM (highest dose often 46.1 µM), most hits filed as cytotoxic. 360,000 tested, 2% active. AID 686971
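Using the IDH1-knockdown HT-1080 line run in the same batch and compound series as the NT line, viability after 48 h at 37 °C was determined by CellTiter-Glo luminescence and expressed as % activity.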
A number is an active result; [ ] = another dose, or the depositor's remark. This is one part of a sample in which hits are shown more often than they occur. Unless noted, the call rests on the fitted dose curve; in most records, active means well fitted curve in the direction sought with a large enough effect; inconclusive means small, poorly fitted or top-dose-only effect, or another doubt; inactive means no such curve, though single readings can be large; an effect the other way counts as inactive or inconclusive.

What do the screens show for `Cc1ccc2nc(N3CCN(C(=O)c4ccco4)CC3)c3nncn3c2c1`?
ALOX12 inh: inactive; HT1080-NT tox: inactive; TDP1 cell CPT: inconclusive; IL-1B inflam inh: inactive; TDP1 cell noCPT: 16µM; HT1080 IDH1KD tx: inactive

Results for CC(C)n1nc(C(=O)Nc2nc(-c3ccc(Cl)s3)cs2)c2ccccc2c1=O ?
ALOX12 inh: inactive

Results for COc1cc(NC(=O)c2cccc(C)c2)ccc1NC(=O)c1cc2ccccc2o1 ?
ALOX12 inh: inactive; HT1080-NT tox: inactive; TDP1 cell CPT: inconclusive; IL-1B inflam inh: inactive; TDP1 cell noCPT: 3.66µM; HT1080 IDH1KD tx: inactive

What do the screens show for `CCOC(=O)C1CCN(C2=NC(=O)/C(=C/c3ccccc3OC)S2)CC1`?
ALOX12 inh: inactive; HT1080-NT tox: inactive; TDP1 cell CPT: inconclusive; IL-1B inflam inh: inactive; TDP1 cell noCPT: inactive; HT1080 IDH1KD tx: inactive

How did COc1ccc(-n2c(C)cc(/C=C3/SC(=S)N(C)C3=O)c2C)cc1 do in these assays?
ALOX12 inh: inactive; HT1080-NT tox: inactive; TDP1 cell CPT: 20.6µM; IL-1B inflam inh: inactive; TDP1 cell noCPT: 18.4µM; HT1080 IDH1KD tx: inactive

What do the screens show for `CNC(=S)N(Cc1cc2cc(C)ccc2n2nnnc12)CC(C)(C)CN(C)C`?
ALOX12 inh: inactive; HT1080-NT tox: inactive; TDP1 cell CPT: inactive; IL-1B inflam inh: inactive; TDP1 cell noCPT: inactive; HT1080 IDH1KD tx: inactive

How did CCc1ccc(NC(=O)C(CC)Sc2nc3cc4c(cc3c(=O)n2Cc2ccco2)OCO4)cc1 (stereo not drawn) do in these assays?
ALOX12 inh: inactive; HT1080-NT tox: inactive; TDP1 cell CPT: 18.4µM; IL-1B inflam inh: inactive; TDP1 cell noCPT: inconclusive; HT1080 IDH1KD tx: inactive

What do the screens show for `Cc1cccc(-c2nc(CSc3nc(C)c(CCO)c(=O)[nH]3)c(C)o2)c1`?
ALOX12 inh: inactive

Results for CN(C(=O)CSc1nncn2c1cc1occc12)c1ccccc1 ?
ALOX12 inh: inactive; TDP1 cell CPT: inconclusive; TDP1 cell noCPT: 26µM

How did CCc1cccc(OCCCCNCCCOC)c1 do in these assays?
ALOX12 inh: inactive; HT1080-NT tox: inactive; TDP1 cell CPT: inactive; IL-1B inflam inh: inactive; TDP1 cell noCPT: inactive; HT1080 IDH1KD tx: inactive

How did CCOc1ccccc1CNC(=O)c1ccc(NC(=O)N2CC(C)Sc3ccccc32)cc1 (stereo not drawn) do in these assays?
ALOX12 inh: inactive; TDP1 cell CPT: 13µM; TDP1 cell noCPT: 7.3µM

Results for C/C(=C\C(=O)c1ccccc1)Nc1ccc(O)cc1 ?
ALOX12 inh: inactive; HT1080-NT tox: inactive; TDP1 cell CPT: inactive; IL-1B inflam inh: inactive; TDP1 cell noCPT: inconclusive; HT1080 IDH1KD tx: inconclusive

How did CN(C)c1ccc(C=C2C=C(c3ccccc3)OC2=O)cc1 do in these assays?
ALOX12 inh: inconclusive; HT1080-NT tox: inactive; TDP1 cell CPT: 18.4µM; IL-1B inflam inh: inactive; TDP1 cell noCPT: 10.3µM; HT1080 IDH1KD tx: inactive

Results for Nc1ccc(NC(=O)c2cccc(C(=O)Nc3ccc(N)cc3Cl)c2)c(Cl)c1 ?
ALOX12 inh: inactive; HT1080-NT tox: inconclusive; TDP1 cell CPT: 18µM; IL-1B inflam inh: inactive; TDP1 cell noCPT: 16µM; HT1080 IDH1KD tx: 16µM

What do the screens show for `C=C1CC[C@@H]2[C@](C)(CO)[C@H](O)CC[C@@]2(C)[C@@H]1C/C=C1/C(=O)OCC1O` (stereo partly drawn)?
ALOX12 inh: inactive; HT1080-NT tox: inconclusive; TDP1 cell CPT: 15µM; IL-1B inflam inh: -87; TDP1 cell noCPT: 8.2µM; HT1080 IDH1KD tx: inconclusive

What do the screens show for `O=C(O)c1cccc2c1CCN2C(=O)c1ccccc1`?
ALOX12 inh: inactive

What do the screens show for `Cc1ccsc1C(=O)NCC(c1cccs1)N1CCOCC1` (stereo not drawn)?
ALOX12 inh: inactive; HT1080-NT tox: 18µM; TDP1 cell CPT: inconclusive; IL-1B inflam inh: inactive; TDP1 cell noCPT: inconclusive; HT1080 IDH1KD tx: inconclusive

What do the screens show for `COCCN1C(=O)c2ccccc2C(C(=O)NCCCc2ccccc2)C12CCCC2` (stereo not drawn)?
ALOX12 inh: inactive

Results for COC(=O)c1c(-c2ccc3ccccc3c2)csc1NC(=O)Cc1ccc(OC)c(OC)c1 ?
ALOX12 inh: inconclusive; HT1080-NT tox: inactive; TDP1 cell CPT: inactive; IL-1B inflam inh: inconclusive; TDP1 cell noCPT: 13µM; HT1080 IDH1KD tx: inactive[9.24 µM]

How did COc1ccc(-n2c(C)c([N+](=O)[O-])c3ccc(O)c(CN(C)C)c32)cc1 do in these assays?
ALOX12 inh: inactive; HT1080-NT tox: inactive; TDP1 cell CPT: inconclusive; IL-1B inflam inh: -59; TDP1 cell noCPT: 2.6µM; HT1080 IDH1KD tx: inactive

How did CNC(=O)c1cc(=O)n(CC(=O)Nc2cccc(C)c2)c2ccccc12 do in these assays?
ALOX12 inh: inactive

What do the screens show for `Cc1[nH]n(C(N)=S)c(=O)c1N=Nc1ccc(S(=O)(=O)N2CCCCCC2)cc1`?
ALOX12 inh: inconclusive; HT1080-NT tox: inactive; TDP1 cell CPT: inconclusive; IL-1B inflam inh: inactive; TDP1 cell noCPT: 21µM; HT1080 IDH1KD tx: inactive

How did COc1ccc(C(=O)N2CCC3(CC2)N=C(c2ccc(Cl)cc2)NO3)cc1OC do in these assays?
ALOX12 inh: inactive
